Where “and” joins values, the source holds several entries; their conditions need not be identical. Identical values can stand only once. A structure can be active in one record and inactive in another. Calls of active or inactive are those of the source. Rule for the calls: active = hit-call score of the fitted dose curve at least 0.9, where 1 is the maximum; inactive = score below 0.9.
Assay: ATG_NRF2_ARE_CIS: Attagene CIS-FACTORIAL HepG2 Assay for human Nuclear Factor Erythroid 2 Related Factor 2 (NFR2) response to Antioxidant Response Elements (ARE) (AID 2282992)
Conditions: HepG2 Attagene ARE/NRF2 reporter, transcription factor activity; actives raise or lower the signal
Description: ATG_CIS is a cell-based, multiplexed-readout assay that uses HepG2, a human liver cell line, with measurements taken at 24 hours after chemical dosing in a 24-well plate.ATG_NRF2_ARE_CIS is one of 52 assay component(s) measured or calculated from the ATG_CIS assay. It is designed to make measurements of mRNA induction, a form of inducible reporter, as detected with fluorescence intensity signals by Reverse transcription polymerase chain reaction (RT-PCR) and Capillary electrophoresis technology.Data from the assay component ATG_NRF2_ARE_CIS was analyzed into 1 assay endpoint. This assay endpoint, ATG_NRF2_ARE_CIS, was analyzed with bidirectional fitting relative to DMSO as the negative control and baseline of activity. Using a type of inducible reporter, measures of mRNA for gain or loss-of-signal activity can be used to understand the reporter gene at the transcription factor-level as they relate to the gene NFE2L2. Furthermore, this assay endpoint can be referred to as a primary readout, because this assay has produced multiple assay endpoints where this one serves a reporter gene function. To generalize the intended target to other relatable targets, this assay endpoint is annotated to the dna binding intended target family, where the subfamily is basic leucine zipper.
Human liver HepG2 cells are transiently transfected with multiple reporter transcription units (MRTUs) in 6-well plates using FuGene 6 reagent (Roche; 3 ml FuGene/1 mg DNA). The MRTU constructs are regulated by a cis-regulating element (promoter). […] A major difference between the CIS and TRANS system is that in CIS activities of endogenous TFs are measured, whereas the TRANS assay evaluates changes in activities of exogenous, chimeric NR-Gal4 proteins. […] At the end of 24 hour incubation, total RNA was isolated using TriZol reagent (Invitrogen). The isolated RNA is then reverse-transcribed using oligo(dT) primer and Mo-MLV reverse transcriptase (Invitrogen) with DNAse I (Ambion) treatment for 30 min. The one-tenth of the produced cDNA was amplified by PCR using Taq DNA polymerase (Invitrogen) and two reporter sequence-specific primers. The PCR products were fluorescently labeled by primer extension with 6-arboxyfluorescein (6-FAM) 5'-labeled reporter sequence-specific primer (2 min at 95 C, 20 s at 68 C and 10 min at 72 C) and these products were digested with 5U of HpaI (New England Biolabs) for 2h at 37 C. The fragments were purified using Qiaquick PCR columns (Qiagen), analyzed on an ABI 3130xL genetic analyzer (Applied Biosystems) with peak positions identified by using a set of X-rhodamine (ROX)-labeled MapMarker1000 molecular weight standards (BioVentures). The raw capillary electrophoresis data was processed using Attagraph software (Attagene).

| Structure (SMILES) | AC50 | outcome |
| --- | --- | --- |
| CCCCCCCCCCCCCCCCOS(=O)(=O)O | 27.3 µM (active) |  |
| NC(=O)NN=Cc1ccc([N+](=O)[O-])o1 | 27.8 µM (active) |  |
| OCCOCCOCCO |  | inactive |
| O=S1(=O)CCCO1 |  | inactive |
| CCCCOC(=O)c1ccccc1 |  | inactive |
| CCCc1ccccc1 |  | inactive |
| Cc1nccn1-c1ccc(Sc2cccc(C3(C(N)=O)CCOCC3)c2)cc1 | 0.858 µM (active) |  |
| CCCCN1C(=O)[C@@H]([C@H](O)C2CCCCC2)NC(=O)C12CCN(Cc1ccc(Oc3ccc(C(=O)O)cc3)cc1)CC2 |  | inactive |
| CCc1ccc(O)c(C(C)(C)C)c1 | 27.7 µM (active) |  |
| Cn1cc[nH]c1=S |  | inactive |
| CCc1cccc(CC)c1N |  | inactive |
| CC(C)CCCCCCOC(=O)C1CCCCC1C(=O)OCCCCCCC(C)C (stereo not given) |  | inactive |
| O=C(O)c1ccc2c(c1)nc(C(=O)NC1CCN(C3CC3)CC1)n2Cc1cc(-c2ccc(Cl)s2)on1 |  | inactive |
| c1ccc2cc3ccccc3cc2c1 |  | inactive |
| CC(C)C(=O)Nc1ccc([N+](=O)[O-])c(C(F)(F)F)c1 | 25.3 µM (active) |  |
| OC(CCl)CCl |  | inactive |
| OC[C@H]1O[C@@H]2O[C@H]3[C@H](O)[C@@H](O)[C@@H](O[C@H]4[C@H](O)[C@@H](O)[C@@H](O[C@H]5[C@H](O)[C@@H](O)[C@@H](O[C@H]6[C@H](O)[C@@H](O)[C@@H](O[C@H]7[C@H](O)[C@@H](O)[C@@H](O[C@H]1[C@H](O)[C@H]2O)O[C@@H]7CO)O[C@@H]6CO)O[C@@H]5CO)O[C@@H]4CO)O[C@@H]3CO |  | inactive |
| S=P(N1CC1)(N1CC1)N1CC1 |  | inactive |
| FC(F)(F)COC(OCC(F)(F)F)OCC(F)(F)F |  | inactive |
| NC(=O)N(O)[C@@H]1COc2cc(OCc3ccccc3)ccc21 |  | inactive |

| Structure (SMILES) | AC50 | outcome |
| --- | --- | --- |
| CC(C)CC(C)O (stereo not given) |  | inactive |
| O=c1[nH]cnc2c1ncn2[C@H]1CC[C@@H](CO)O1 |  | inactive |
| CC1(C)C(=O)N(Cl)C(=O)N1Cl |  | inactive |
| CCn1nc(C)c2c1C(=O)NCC(c1ccc(O)cc1)=N2 |  | inactive |
| FC(F)(F)C(F)(F)C(F)(F)C(F)(F)C(F)(F)C(F)(F)I | 107 µM (active) | inactive |
| c1ccc(C(O[C@@H]2CCCN(CCc3ccc4c(c3)OCO4)C2)c2ccccc2)cc1 | 33 µM (active) |  |
| COc1cc(C(C)C)c2c(c1)S(=O)(=O)N(COc1cc(=O)n3cccc(OCCN4CCCCC4)c3n1)C2=O | 1.29 µM (active) |  |
| CCN(CC)C(=S)SSC(=S)N(CC)CC | 184 µM (active) |  |
| Cn1c(=O)c2[nH]cnc2n(C)c1=O |  | inactive |
| FC(F)C(F)(F)COCC1CO1 (stereo not given) |  | inactive |
| CCCCCCCC/C=C\CCCCCCCC(=O)OC[C@@H](O)[C@H]1OC[C@H](O)[C@H]1O |  | inactive |
| c1ccc2c(c1)-c1cccc3c1c-2cc1ccccc13 | 204 nM (active) and 29.8 µM (active) |  |
| Cc1ncc([C@@H](CCCCCCc2ccc3c(n2)NCCC3)CC(=O)O)cn1 |  | inactive |
| CCCCCOC(C)=O |  | inactive |
| CC(=O)c1ccccc1 |  | inactive |
| O=C(Cl)C(F)(F)C(F)(F)C(F)(F)C(=O)Cl |  | inactive |
| CCCOc1ccc(S(=O)(=O)N2CCN(CC)CC2)cc1-c1nc2c(CC)n(Cc3ccccn3)nc2c(=O)[nH]1 | 43 µM (active) |  |
| C[Si](C)(C)C(F)(F)C(F)(F)C(F)(F)F |  | inactive |
| O=S(=O)(O)CCC(F)(F)C(F)(F)C(F)(F)C(F)(F)C(F)(F)C(F)(F)F |  | inactive |

From PubChem BioAssay (EPA / NIEHS)
